PTHR1 agonist: agonists of human PTHR1 parathyroid hormone receptor; HEK293 GP2 PTHR1 cells, GloSensor cAMP luminescence, 1 h; Potency, µM (doses to about 115 µM), without a hit: at the top dose activation, usual class: activators; 410,000 compounds, 0.075% hits; AID 743266; further: potency means the concentration at half of the fitted maximal effect; nearly all actives have a fitted effect of over 55% in size
Target sequence (Q03431 whole entry, looked up): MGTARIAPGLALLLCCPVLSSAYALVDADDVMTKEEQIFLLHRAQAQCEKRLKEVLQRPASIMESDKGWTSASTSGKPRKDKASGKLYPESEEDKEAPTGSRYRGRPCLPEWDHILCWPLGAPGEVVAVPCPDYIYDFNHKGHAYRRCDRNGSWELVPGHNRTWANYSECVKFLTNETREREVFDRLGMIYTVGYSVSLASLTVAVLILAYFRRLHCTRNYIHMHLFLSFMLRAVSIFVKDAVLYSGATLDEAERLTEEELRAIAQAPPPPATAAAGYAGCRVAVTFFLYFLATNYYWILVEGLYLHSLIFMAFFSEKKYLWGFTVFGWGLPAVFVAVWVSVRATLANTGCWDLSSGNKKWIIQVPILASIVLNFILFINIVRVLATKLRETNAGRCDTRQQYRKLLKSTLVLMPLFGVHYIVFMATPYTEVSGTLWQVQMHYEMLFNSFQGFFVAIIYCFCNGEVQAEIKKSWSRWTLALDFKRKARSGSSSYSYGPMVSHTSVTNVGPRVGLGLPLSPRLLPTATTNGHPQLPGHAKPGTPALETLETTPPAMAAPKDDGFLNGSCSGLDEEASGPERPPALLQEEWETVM
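HEK-293-derived GP2 cells expressing PTHR1 and a GloSensor cAMP reporter, 3,000/well, plated overnight, given luciferin plus IBMX (each 0.5 mM as added) for 1 h at 37 °C, then compound for 1 h at 37 °C. Luminescence was read after 15 min at room temperature.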
RXFP1 antag: RXFP1 (human) relaxin receptor antagonism | HEK293-RXFP1, relaxin-stimulated cAMP HTRF, 30 min; active compounds read low | activity change, negative = inhibition, % at 57.5 µM | 350,000 compounds, 0.59% hits;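 active means activity change of -60% or lower, but not beyond a set lower limit; inconclusive means change between -60% and -40%, or beyond the set limit; inactive means change above -40%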; further: on the % scale 0 is the no-effect control and ±100 the full control effect
NPSR antagonist: blocks cAMP signaling of the human neuropeptide S receptor; CHO-NPSR cells, cAMP TR-FRET, antagonist mode; Potency, µM (titrated, usually from 38.3 µM), inactives show top-dose activity change, negative = inhibition, hits mostly inhibitors; 220,000 compounds, 1% hits; further: potency means the concentration at half of the fitted maximal effect; on the % scale 0 is the no-effect control and ±100 the full control effect; nearly all actives have a fitted effect of over 50% in size
RXFP1 agonist: activates the human relaxin receptor RXFP1 | Q9HBX9 | HEK293T-RXFP1 cAMP TR-FRET, 30 min; response scale: percent of porcine relaxin response, buffer zero | Potency, µM (titrated, usually from 57.5 µM), inactives show at the highest dose activation, actives largely listed as activators | 370,000 compounds, 0.3% hits; further: potency means the concentration at half of the fitted maximal effect; on the % scale 0 is the no-effect control and ±100 the full control effect; nearly all actives have a fitted effect of over 60% in size
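HEK293T cells stably expressing RXFP1 were pretreated with the PDE4 inhibitor Ro 20174, exposed to compounds for 30 min at 37C, lysed, and cAMP was read by TR-FRET. Data normalized to buffer (basal) and 29 nM porcine relaxin (100%).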
TSHR antagonist: human thyrotropin receptor antagonism; P16473; TSHR-expressing cells, TSH-stimulated cAMP HTRF, 2 h; active compounds read low; activity change, negative = inhibition, % at 11.5 µM; 330,000 compounds, 0.2% hits; AID 504810;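 active means activity change below a set negative limit, meaning inhibition stronger than a set level, cut at about -70% in these data; inconclusive means activity change between two set negative limits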; further: on the % scale 0 is the no-effect control and ±100 the full control effect
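Antagonism was scored as loss of TSH-driven cAMP in TSHR cells, stimulated with 4nM TSH (EC80) for 2 hours at 37 deg C and detected by homogeneous HTRF competition immunoassay.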
TCR act: activators of T cell receptors; primary human leukocytes, anti-CD3, IL-2 HTRF, 48 h; Potency, µM (doses to about 9.22 µM), without a hit: at the highest dose activation of IL-2 secretion, usual class: activators; 330,000 tested, under 10 active; AID 504894; further: % of control where 0% means no effect
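Primary human leukocytes were stimulated with a-CD3 beads plus compounds for 48 hr without co-stimulation; secreted IL-2 was quantified by HTRF using a-IL-2-K (europium cryptate) and a-IL-2-d2, excited at 320nm with acceptor emission read at 665nm.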
* marks the source's active call; other numbers are inactive results; i = inactive; ? = inconclusive; . = no result given; [ ] = dose if it differs, or a comment. This is one part of a sample in which hits are shown more often than they occur. Unless noted, the call rests on the fitted dose curve; in most records, active means well fitted curve in the direction sought with a large enough effect; inconclusive means small, poorly fitted or top-dose-only effect, or another doubt; inactive means no such curve, though single readings can be large; an effect the other way counts as inactive or inconclusive.

SMILES	PTHR1 agonist	RXFP1 antag	NPSR antagonist	RXFP1 agonist	TSHR antagonist	TCR act
CN(C1=C(N2CCCCC2)C(=O)c2ccccc2C1=O)c1ccccc1	-9%[57.5 µM]	-35	13µM*	-3%	-27	.
COC(=O)c1cc(-c2c[nH]c3ccccc23)n[nH]1	-1%	-8	-10%[46.1 µM]	-1%	-86*	2%
Cc1ccc(NC(=O)c2ccc(=O)n(Cc3ccccc3C)c2)c(C)c1	-2%	.	.	-2%	.	.
O=[N+]([O-])c1c(Nc2cccc(O)c2)cc(Cl)c2nonc12	-40%	?	.	1%	-98*	-26%
O=C(Nc1nc2c(s1)CCCC2)c1ccc2ncsc2c1	-31%	.	?	2%	-45	5%[46.1 µM]
CC1CC(C)CN(CCCn2c(=S)[nH]c3ccccc3c2=O)C1 (centres undefined)	0%	-11	-1%[46.1 µM]	0%	12	-1%
CC1=CC2=NC(=O)/C(=C\c3cccn3CCOc3ccccc3C)C(=N)N2O1	-24%	-13	10µM*	-2%	-19	-1%
CCN(CC)CCn1c(=N)n(CC(O)COc2cccc(C)c2)c2ccccc21 (centres undefined)	i	?	-4%	1%	-9	-1%
Cc1ccc(S(=O)(=O)c2nc(S(C)(=O)=O)sc2NCc2ccccc2)cc1	i	-3	.	-1%	.	.
CCc1ccc(-c2nn(CC(=O)NC3CCCCC3)c3c2cnc2ccc(OC)cc23)cc1	-30%	-4	.	6%	.	.
N/C(Cc1ccc(Cl)c(Cl)c1)=N\OC(=O)c1cccs1	-8%[57.5 µM]	-6	-8%[46.1 µM]	0%	-30	-3%
OC[C@H]1O[C@@H](n2cnc3c(=S)nc[nH]c32)[C@H](O)[C@@H]1O	.	8	.	.	.	.
CC(=O)c1cccc(NCc2ccccc2-c2nnc(-c3ccccc3)o2)c1	-5%	-4	.	-1%	.	.
C=C(CCC(=O)c1ccccc1)C(=O)c1ccccc1	-26%	-67*	?	1%	-33	-2%[46.1 µM]
COc1ccc(CCNC(=O)CC(c2ccccc2)c2cccc(C)c2O)cc1OC (centres undefined)	-34%	-9	1µM*	1%	-24	1%
Cc1ccc(NC(=S)NC2CCSc3ccccc32)cc1 (centres undefined)	-30%	-62*	.	1%	6	-8%
CCOC(=O)c1sc2nc(C)n(N)c(=O)c2c1C	-3%	-2	11%	8%	-5	2%
COc1ccc(NC(=O)c2nc(S(=O)(=O)Cc3cccc(C)c3)ncc2Cl)c(OC)c1	i	-1	.	0%	-80*	-7%
CCOc1cc(/C=N/NC(=O)c2ccncc2)ccc1OC(=O)c1ccccc1	-73%	-25	.	-1%	9	6%
CCc1ccc(OCC(=O)c2c(O)c3ccccc3oc2=O)cc1	?	-3	-4%	-1%	10	3%
O=C1O/C(=C/c2ccccc2)c2ccccc21	-22%	-7	30%	0%	0	-12%[46.1 µM]
Cc1cc(C)n2nc(CNC(=O)c3cccc(N(C)C)c3)nc2n1	-35%	-8	.	1%	.	.
CC(CCc1ccccc1)NC(=O)c1ccccc1Cl (centres undefined)	-24%	-74*	.	2%	3	3%
Cc1ccc(C)c(N2CCN(C(=O)c3cc4c(=O)n(Cc5cccnc5)ccc4nc3C)CC2)c1	-14%	-16	.	-1%	.	.
O=C(C=Cc1ccccn1)c1ccccc1	-38%	-65*	.	.	.	1%
SMILES	PTHR1 agonist	RXFP1 antag	NPSR antagonist	RXFP1 agonist	TSHR antagonist	TCR act
COc1ccc(Nc2nc(-c3sc(C)nc3C)cs2)cc1	-37%	-61*	.	0%	-16	.
CS(=O)(=O)c1ccc(-c2cn3ccccc3n2)cc1	.	-4	.	.	.	.
Cc1ccc(NC(=O)NCCOCCn2c(=O)oc3ccccc32)cc1C	i	.	.	-4%	.	.
CCOc1ccc(CCNC(=O)c2cc3c(-c4ccccc4F)nn(C)c3s2)cc1OCC	-40%	-18	.	0%	.	.
COC(=O)/C=C\C(=O)OC	.	-7	.	.	.	.
Cc1cc(C)nc(NS(=O)(=O)c2ccc(NC(=O)CSc3nc4ccccc4[nH]3)cc2)n1	i	-8	17%	0%	-1	-3%[46.1 µM]
COc1ccc(NC(=S)N2CCCN(Cc3cccc(Cl)c3)C2)cc1	i	7	-8%	4%	16	1%
Cc1cccc(C)c1NC(=O)CSc1ncc2c(n1)-c1ccc(Cl)cc1N(Cc1ccccc1)S2(=O)=O	-29%	18	.	10µM*	.	.
O=S(c1ccc2ccccc2c1)c1cnns1 (centres undefined)	-96%[57.5 µM]	-33	10µM*	0%	-5	-2%
Cc1ccc(NC2=C/C(=N/S(=O)(=O)c3cccs3)c3ccccc3C2=O)cc1C	i	-6	-7%	-1%	27	0%[46.1 µM]
COC[C@@H](c1ccc(C(F)(F)F)cc1)N1CCN(C2(C)CCN(C(=O)c3c(C)ncnc3C)CC2)C[C@H]1C	.	-6	.	.	.	.
Cc1c(C)c2c(c(C)c1OC(=O)CCC(=O)OCCO)CC[C@](C)(CCC[C@H](C)CCC[C@H](C)CCCC(C)C)O2	.	-19	.	.	.	.
O=[N+]([O-])c1ccc(Cl)c(S(=O)(=O)/N=C(/c2ccccc2)N2CCOCC2)c1	i	-61*	1%	-1%	4	1%
CCOC(=O)/C(C#N)=C\C=C1C=CN(C)C=C1	-11%[57.5 µM]	-12	13µM*	-2%	-19	10%
Cc1[nH]c2ccccc2c1CCN(Cc1cccnc1)C(=S)Nc1cccc(F)c1	-16%	-12	-54%	0%	5	-1%
CCn1c(=S)sc2c(=O)n(CC(=O)Nc3ccccc3C(F)(F)F)c(C)nc21	i	-9	.	0%	-127*	11%
Cc1[nH][nH]c(=O)c1C(c1ccc(Cl)cc1)c1c(C)[nH][nH]c1=O	i	-80*	.	-2%	18	2%
O=C(O)c1cc(NC(=O)c2ccc3c(c2)C(=O)N(Cc2cccnc2)C3=O)cc(C(=O)O)c1	i	-7	.	7%	4	11%
CC(C)Oc1ccc(C(=O)NCCNC(=O)c2ccco2)cc1	i	-2	.	0%	-94*	-2%
COc1cccc(C2=C(C(C)=O)Sc3nncn3N2C(C)=O)c1	i	-18	.	4%	.	.
CCc1ccc2nc(N(CCN(C)C)C(=O)c3ccc4ncsc4c3)sc2c1	-23%	-68*	.	1%	44	.
CC(=O)N1CC(=O)N=C1SCC(=O)Nc1nc(-c2ccccc2)c(-c2ccccc2)s1	i	-86*	10µM*	1%	-9	7%[46.1 µM]
